High-throughput results (PubChem)
NOD2 RIPK2 PPI = blocks binding of human NOD2 to RIPK2 | 0.38% of 360,000 active | O43353 | inhibition, % at 4.98 µM | AID 624267 | CHO BLA complementation NOD2-RIPK2, CCF4 ratio; in the data active = inhibition above about 21%;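 note: 0% = vehicle only and 100% = reference blocker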
TLR9-MyD88 block = blocks human TLR9 binding to MyD88. inhibition, % at 4.98 µM. 0.21% of 340,000 active. CHO BLA complementation TLR9-MyD88, CCF4 FRET ratio;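 active = inhibition above the mean over all tested compounds plus 3 SD, cut at about 21% in these data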;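 note: 0% = DMSO only wells and 100% = clavulanate BLA inhibitor control wells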
ABHD5-PLIN5 inh = blocks binding of human ABHD5 to perilipin-5. Q00G26+Q8WTS1. Split G. princeps luciferase complementation, luminescence, 4 h. inhibition, % at 4 µM. 0.78% of 360,000 active. AID 602281;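 active = inhibition above the mean inhibition across every tested compound plus 3 SD, cut at about 22% in these data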;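 note: 0% = DMSO only wells and the 100% control is not disclosed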
Exocytosis inh = lytic granule exocytosis inhibition; inhibition, % at 10 µM; AID 651702; 0.66% of 360,000 active; TALL-104 LAMP-1 surface exposure, flow cytometry; cells stimulated with thapsigargin and PMA;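 active = inhibition above about 55%, limit read from the data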
PRMT1 inh = PRMT1 (human) inhibition, primary screen; Q99873; inhibition, % at 2.79 µM; AID 652257; recombinant PRMT1, activity-based probe fluorescence polarization; 1.3% of 370,000 active;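 active = inhibition above about 21% made by adding two undisclosed values, limit read from the data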
TLR4 MyD88 comp = blocks binding of human TLR4 to MyD88. O00206+Q99836. HeLa CL3-4 TLR4/MyD88 BLA complementation, FRET ratio. inhibition, % at 8.4 µM. 0.18% of 200,000 active. AID 861; in the data active = inhibition above about 25%;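 note: 0% = vehicle and 100% = reference inhibitor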
ABHD5-PLIN5 conf = confirmation of human ABHD5-PLIN5 interaction inhibitors. shares compounds with ABHD5-PLIN5 inh. biochemical ABHD5-PLIN5 interaction, luminescence. inhibition, % at 4 µM. 67% of 2,200 active. AID 651612; in the data active = inhibition above about 23%;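 note: 0% = DMSO vehicle wells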
HNF4 counter = active in HNF4 split-luciferase counter-screen for ABHD5-PLIN5 inhibitors; 77% of 2,200 active; HNF4 dimerization, luminescence, biochemical; inhibition, % at 4 µM; shares compounds with ABHD5-PLIN5 inh;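 active = mean inhibition across replicate wells exceeding the computed hit threshold, cut at about 13% in these data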;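 note: light from luciferase halves that rejoin when HNF4 fusion proteins dimerize; 0% = DMSO only wells and the 100% control is not given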
Target sequence (P41235 whole entry, looked up, the tested form may be a part): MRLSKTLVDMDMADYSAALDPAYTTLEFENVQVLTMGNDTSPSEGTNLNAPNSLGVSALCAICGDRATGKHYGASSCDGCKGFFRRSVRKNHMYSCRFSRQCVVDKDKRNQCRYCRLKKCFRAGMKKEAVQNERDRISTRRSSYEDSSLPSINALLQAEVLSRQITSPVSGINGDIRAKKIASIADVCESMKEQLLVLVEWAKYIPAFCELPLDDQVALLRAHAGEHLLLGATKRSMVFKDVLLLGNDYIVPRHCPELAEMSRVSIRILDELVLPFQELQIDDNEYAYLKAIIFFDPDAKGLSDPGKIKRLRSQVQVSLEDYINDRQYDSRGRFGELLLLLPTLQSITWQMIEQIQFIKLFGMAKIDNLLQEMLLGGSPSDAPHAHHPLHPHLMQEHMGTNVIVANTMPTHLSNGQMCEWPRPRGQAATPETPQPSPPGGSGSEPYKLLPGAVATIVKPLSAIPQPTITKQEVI
NOD2 RIPK2 conf = NOD2-RIPK2 interaction inhibition confirmed; shares compounds with NOD2 RIPK2 PPI; CHO cells, NOD2-RIPK2 BLA complementation, CCF4 FRET; inhibition, % at 4.98 µM; 70% of 1,200 active;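 active = mean inhibition across replicates above a set limit taken from the earlier primary screen, cut at about 21% in these data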;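 note: 0% = DMSO-only wells and the high end = clavulanate BLA-blocked wells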
BLA counter = counter-screen for NOD2-RIPK2 interaction inhibitors: BLA reporter. shares compounds with NOD2 RIPK2 PPI. CHO BLA reporter, CCF4 FRET ratio, counterscreen. 57% of 1,200 active. inhibition, % at 4.98 µM;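 active = mean inhibition above the low-control mean inhibition plus three low-control SD, cut at about 11% in these data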;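 note: 0% = DMSO only wells and 100% = clavulanate high control wells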
Granule exo CP1 = lytic granule exocytosis inhibition; shares compounds with Exocytosis inh; TALL-104 cells, LAMP-1 externalization, flow cytometry; stimulated with PMA plus thapsigargin; inhibition, % at 10 µM; 11% of 1,500 active; AID 651954; in the data active = inhibition above about 60%;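 note: 0% = stimulated vehicle wells and 100% = unstimulated wells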
PRMT1 confirm = PRMT1 (human) inhibition, FP confirmation; AID 687036; 42% of 3,300 active; shares compounds with PRMT1 inh; recombinant His-PRMT1, activity-based probe fluorescence polarization; inhibition, % at 2.79 µM;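 active = mean inhibition across replicates above the hit cutoff derived for the earlier primary screen, cut at about 22% in these data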
* = called active by the depositor; . = not tested or not shown. Rows were chosen to be rich in hits. Some 2.6% of all compounds tested hit in one or more screens of this group.

SMILES	NOD2 RIPK2 PPI	TLR9-MyD88 block	ABHD5-PLIN5 inh	Exocytosis inh	PRMT1 inh	TLR4 MyD88 comp	ABHD5-PLIN5 conf	HNF4 counter	PRMT1 confirm	others
C(=C\c1ccccc1)/CSc1nnc(-c2cnccn2)n1Cc1ccco1	-4	-4	37*	63*	8	10	19	29*	.	Granule exo CP1=-9
COC(=O)[C@]12C[C@H](CC(=O)NCCCCc3ccccc3)C(=O)N(Cc3ccc4c(c3)OCO4)C1=C[C@H](COCc1ccccc1)O[C@@H]2C	.	.	.	.	-1	.	.	.	.
CCCc1cc(C(=O)Nc2cc(C)ccc2O)no1	4	2	-5	-12	0	.	.	.	.
CC(C)NC(=O)c1cc(-c2ccco2)nn1-c1ccc(Cl)cc1	-10	1	36*	3	31*	-6	42*	59*	20
Cc1cccc(C=NNc2cc(C)c3cccc(C)c3n2)n1	.	.	.	.	-3	.	.	.	.
Cc1c(Cl)cccc1NC(CC(=O)c1ccccc1)C(=O)O (configuration not stated)	4	7	84*	6	35*	-3	57*	108*	10
CCOc1cc(/C=C2\C(=O)N(Cc3ccco3)C(C)=C2C(=O)OC)ccc1O	-1	3	52*	6	46*	-3	37*	63*	15
Cc1cc(N(CC(=O)NC(C)C)S(C)(=O)=O)ccc1Br	24*	-13	-3	3	2	2	.	.	.	NOD2 RIPK2 conf=-7;BLA counter=-3
COc1ccc(S(=O)(=O)Nc2ccccn2)cc1	-10	5	5	0	3	.	.	.	.
COc1cc2c(cc1NC(=O)CSc1nnc(-c3cnccn3)n1-c1ccc(C)cc1)oc1ccccc12	.	.	.	.	1	.	.	.	.
Clc1nssc1=Nc1ccc(Br)cc1	-2	1	24*	59*	72*	2	23*	71*	93*
CCCc1cc(CN2CCOCC2)c(O)c(CN2CCOCC2)c1O	3	-3	25*	79*	64*	.	63*	100*	64*	Granule exo CP1=28
COCCNC(=O)c1c(CS(=O)(=O)c2ccccc2)noc1C(=O)NCc1ccccc1	-6	0	5	1	4	.	.	.	.
Cc1cc(Br)cn2c(Cc3ccccc3)c(-c3ccco3)nc12	7	.	30*	15	35*	.	30*	45*	12
Cc1[nH]nc(C(F)(F)F)c1N=NN1CCOCC1	44*	-2	50*	8	10	.	41*	76*	.	NOD2 RIPK2 conf=12;BLA counter=-4
O=C(O)c1cccc(Nc2cc(Cl)c3nonc3c2[N+](=O)[O-])c1	-1	0	29*	-5	54*	1	58*	95*	49*
Cc1ccccc1-c1ccc2c(c1)[C@@H]1C[C@H]3[C@@H](CN1CC2)[C@H](C)OC(c1ccccc1)N3C (some centres not stated)	.	.	.	.	-1	.	.	.	.
COc1cccc(-c2cnc3c(NC=O)cc(-c4ccc(S(C)(=O)=O)cc4)cn23)c1	-8	.	6	-12	2	.	.	.	.
COC(=O)[C@]12C[C@H](CC(=O)NCC34CC5CC(CC(C5)C3)C4)C(=O)N(CCC3=CCCCC3)C1=C[C@H](COCc1ccccc1)O[C@@H]2C	.	.	.	.	3	.	.	.	.
COc1ccc(NC(=S)NCCCN2CCCC2)cc1Cl	-11	-4	-2	-3	11	-3	.	.	.
Nc1ccn([C@@H]2O[C@H](C(=O)N[C@H](Cc3ccccc3)C(=O)N3CCN(C(=O)N4CCOCC4)CC3)[C@@H](O)[C@H]2O)c(=O)n1	.	.	.	.	-10	.	.	.	.
COc1ccc(/C=C/C(=O)c2oc3ccc(F)cc3c2C)cc1	3	-2	0	11	.	5	.	.	.
COc1cc(CNC2CCCCCCC2)ccc1OCC(N)=O	-21	2	3	-8	2	.	.	.	.
O=C(C(=O)N1CCC(CNS(=O)(=O)c2ccc(OC(F)(F)F)cc2)CC1)c1cc2ccccc2o1	.	.	.	.	0	.	.	.	.
C#CCNC(=O)C[C@H]1C[C@@]2(C(=O)OC)C(=C[C@H](C3CCCC3)O[C@@H]2C)N(Cc2ccccc2)C1=O	.	.	.	.	-5	.	.	.	.
SMILES	NOD2 RIPK2 PPI	TLR9-MyD88 block	ABHD5-PLIN5 inh	Exocytosis inh	PRMT1 inh	TLR4 MyD88 comp	ABHD5-PLIN5 conf	HNF4 counter	PRMT1 confirm	others
CC1=NNC(=O)/C1=C\c1cn(-c2ccccc2)nc1-c1cccs1	60*	7	37*	47	2	1	100*	102*	.	NOD2 RIPK2 conf=66*;BLA counter=-1
Cc1ccc(-c2ccc(CCC(=O)O)o2)cc1	-17	-4	28*	0	40*	-6	13	44*	40*
Cc1ccc(/C=C2\C(=O)Nc3ccccc32)o1	-6	-5	24*	6	60*	-2	8	40*	9
Cc1ccnc(NC(=O)CSc2nnc3c(n2)[nH]c2ccccc23)c1	.	.	.	.	.	2	.	.	.
CCCCCCCCN1C(=O)[C@@H](CC(=O)NCc2ccc(C)o2)C[C@@]2(C(=O)OC)C1=C[C@H](C1CCCC1)O[C@@H]2C	.	.	.	.	16	.	.	.	.
FC(F)(F)c1ccccc1Cc1c(-c2ccco2)nc2ccc(Cl)cn12	-8	.	34*	14	35*	.	46*	63*	16
Cc1ccc(-c2csc3nc(C)n(-n4c(C)ccc4C)c(=O)c23)o1	49*	-9	52*	49	17	8	25*	54*	.	NOD2 RIPK2 conf=0;BLA counter=-1
O=C(Cn1sc2ccccc2c1=O)Nc1ccc(F)cc1	25*	11	58*	64*	91*	.	69*	115*	91*	NOD2 RIPK2 conf=25*;BLA counter=1;Granule exo CP1=104*
CN(c1ccc(Cl)cc1)c1cc(=O)n(C)c2ccccc12	0	2	-3	-2	0	6	.	.	.
CC(C)Cc1ccc(C(C)CC2=CCC(CN(C)C)C2=O)cc1 (configuration not stated)	-10	-4	38*	66*	0	.	82*	81*	.	Granule exo CP1=-4
